Data reported in PubChem BioAssay (Tox21).
Inconclusive results are not listed. Where a call stands in place of a potency, no number is given. Unmarked numbers belong to inactive results. Activity calls are given as the source filed them. Calls follow the shape of the full dose curve.
Potency is read from the fitted curve at half-maximal effect.

Assay: qHTS assay for small molecule disruptors of the mitochondrial membrane potential - cell viability (AID 720634); also: nearly all actives have a fitted effect of over 20% in size;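 as to activity change, negative = cytotoxicity: human HepG2 liver cancer cells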
Settings: HepG2 viability, ATP luminescence (CellTiter-Glo), 1 h; series mostly up to 83.2 µM
Source text: U.S. Tox21 Program National Center for Advancing Translational Sciences [NCATS] NIH Chemical Genomics Center [NCGC] U.S. Environmental Protection Agency [EPA] National Institutes of Environmental Health Sciences [NIEHS] National Toxicology Program [NTP] U.S. Food and Drug Administration [FDA] Tox21 Assay Overview: Mitochondrial membrane potential (MMP), one of the parameters for mitochondrial function, is generated by mitochondrial electron transport chain that creates an electrochemical gradient by a series of redox reactions. This gradient drives the synthesis of ATP, a crucial molecule for various cellular processes. Measuring MMP in living cells is commonly used to assess the effect of chemicals on mitochondrial function; decreases in MMP can be detected using lipophilic cationic fluorescent dyes. […] The dye accumulates in the mitochondria of healthy cells as aggregates, with red fluorescence. The mitochondrial potential decreases and the dye could not accumulate in the mitochondria and remains in the cytoplasm in monomers, with green fluorescence. In addition to the mitochondrial potential assay, these cells were also used to test the cytotoxicity by determining the cell viability in the culture based on the quantitation of ATP present. The cytotoxicity was measured in the same assay well of MMP assay.
Tox21 Assay Protocol Summary: 2,000 HepG2 cells in 5 uL/well were dispensed into black, clear-bottom 1536-well plates using a Multidrop Combi (Thermo Scientific) dispenser. The assay plates were incubated for an overnight at 37 C to allow cells to attach to the wells, followed by the transfer of 23 nL compound or DMSO vehicle by a pin tool (Kalypsys). The plates were incubated for 1 hr at 37 C and 5% CO2, followed by the addition of 5 uL of 2X m-MPI dye into each well using Flying Reagent Dispenser (Aurora Discovery) and then CellTiter-Glo reagent was added at 4 uL/well and incubated 30 min at room temperature. Then luminescence intensity was quantified on a ViewLux CCD-based plate reader.
With Nc1ccc(F)cc1F the Potency was “inactive”. For CCC1=C(C)CN(C(=O)NCCc2ccc(S(=O)(=O)NC(=O)NC3CCC(C)CC3)cc2)C1=O (stereo not given), the Potency was “inactive”. With CCC[Si](OC)(OC)OC the Potency was “inactive”. For CC(CN=Cc1ccccc1O)N=Cc1ccccc1O (stereo not given), the Potency was “inactive”. With O=C(O)c1ccc2cc(O)ccc2c1 the Potency was “inactive”. With Cc1ccc(NC(=O)c2ccc(CN3CCN(C)CC3)cc2)cc1Nc1nccc(-c2cccnc2)n1 the Potency was “inactive”. In the case of Cc1cc(C)n(CO)n1, the Potency is reported as “inactive”. For [O-][n+]1ccc(Cl)cc1, the Potency was “inactive”. With CCCCCCCCOCCCN the Potency was “inactive”. With COC(=O)C(C)(C)C the Potency was “inactive”. In the case of CCc1ccc(C(=O)C(C)CN2CCCCC2)cc1 (stereo not given), the Potency is reported as “inactive”. In the case of CCCCCCCCNC, the Potency is reported as “inactive”. With CC(Cc1ccccc1)(NC(=O)CN)c1ccccc1 (stereo not given) the Potency was “inactive”. With CCCC(=O)OCCC(C)C the Potency was “inactive”. In the case of O=C(O)CCc1nc2ccccc2[nH]1, the Potency is reported as “inactive”. With COc1cc(C)c(Cc2cnc(N)nc2N)cc1OC the Potency was “inactive”. In the case of O=c1[nH][nH]c2ccccc12, the Potency is reported as “inactive”. In the case of CCCCCCOC(=O)c1ccccc1, the Potency is reported as “inactive”. In the case of CCCCCC1CCC(=O)O1 (stereo not given), the Potency is reported as “inactive”. With O=C(O)CNc1ccccc1 the Potency was “inactive”. In the case of Cc1c(-c2cccnc2)c2ccccc2n1CCCCC(=O)O, the Potency is reported as “inactive”. For Clc1cccc(C(c2ccc3nc[nH]c3c2)n2ccnc2)c1 (stereo not given), the Potency was “inactive”. In the case of COC(=O)Cc1cccc2ccccc12, the Potency is reported as “inactive”. For O=C(OCCOCCOCCOC(=O)c1ccccc1)c1ccccc1, the Potency was “inactive”. In the case of Cc1c(Cl)cccc1[N+](=O)[O-], the Potency is reported as “inactive”. For CC(C)=CCC/C(C)=C/C=N/O, the Potency was “inactive”. With Cc1cc(SC2=C(O)C[C@@](CCc3ccc(N)cc3)(C(C)C)OC2=O)c(C(C)(C)C)cc1CO the Potency was “inactive”. For CC1=CC(=C(c2ccc(N)cc2)c2ccc(N)cc2)C=CC1=N, the activity change, negative = cytotoxicity was -6.69% [at 8.08 µM]. In the case of COc1ccc(C(=O)c2ccc(C)cc2)c(O)c1, the Potency is reported as “inactive”. For Cc1cccc(C)c1NC(=O)CN1CCCC1, the Potency was “inactive”. In the case of CCOc1ccc2c(c1)C(C)CC(C)(C)N2 (stereo not given), the Potency is reported as “inactive”. With S=c1[nH][nH]c(=S)s1 the Potency was “inactive”. With CC(C)C/C=C(\C=O)c1ccccc1 the Potency was “inactive”. In the case of CCOc1cc(OCC)c(C(C)=O)cc1OCC, the Potency is reported as “inactive”. For CCCCCCCCCCCCN1CCOCC1, the Potency was “inactive”. For O=C(O)COCC(=O)O, the Potency was “inactive”. In the case of CCOCCn1c(N2CCCN(C)CC2)nc2ccccc21, the Potency is reported as “inactive”. In the case of N#Cc1ccc(CC(=O)c2cccc(C(F)(F)F)c2)cc1, the Potency is reported as 48.6 µM (active). For FC(F)(Cl)C(F)(Cl)Cl, the Potency was “inactive”. In the case of CC(C)Cc1nccs1, the Potency is reported as “inactive”.
